Screens (PubChem BioAssay)
A selection: hits, their analogues and other compounds. The true share with any hit is near 8.7%.
G9a inh: inhibitors of human histone lysine methyltransferase G9a; 350,000 tested, 8.8% active; Potency, µM (highest dose often 102 µM), for the others: at the highest dose activity, negative = inhibition, most hits filed as inhibitors; G9a H3K9 monomethylation, AlphaScreen, 2 h; AID 504332; Q96KQ7; note: % is set by controls: 0 for no effect and ±100 for the full control effect; nearly all actives have a fitted effect of over 75% in size
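Using a bead-based AlphaScreen, monomethylated H3K9 product from 2 h room-temperature reactions (G9a 20 nM, peptide 500 nM, SAM 20 uM) was detected with 0.5 ug/mL rabbit anti-H3K9me1 antibody.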
HP1b binding inh: inhibitors of HP1-beta chromodomain binding to methylated histone tails; P83916; 390,000 tested, 0.56% active; AlphaScreen HP1-beta / biotin-H3K9me3 peptide binding; Potency, µM (series often up to 114 µM), for inactives: at the highest dose activity change, negative = inhibition, usual class: inhibitors; note: nearly all actives have a fitted effect of over 70% in size
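HP1-beta protein (50 nM final) preincubated 30 min at room temperature with biotinylated H3(1-18)K9me3 peptide (50 nM) in PBS pH 7.4, 0.01% Tween-20, then compound added for 30 min. AlphaScreen streptavidin donor/nickel chelate acceptor beads (10 ug/mL final), 30 min dark, luminescence read.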
12-LOX inh: inhibitors of human 12S-lipoxygenase ALOX12; P18054; AID 1671190; Potency, µM (top dose mostly 108 µM), without a hit: top-dose activity change, negative = inhibition, hits mostly inhibitors; purified 12hLO, xylenol orange hydroperoxide absorbance; 580,000 tested, 1.1% active; note: % is set by controls: 0 for no effect and ±100 for the full control effect
Target sequence (P18054 whole entry, looked up): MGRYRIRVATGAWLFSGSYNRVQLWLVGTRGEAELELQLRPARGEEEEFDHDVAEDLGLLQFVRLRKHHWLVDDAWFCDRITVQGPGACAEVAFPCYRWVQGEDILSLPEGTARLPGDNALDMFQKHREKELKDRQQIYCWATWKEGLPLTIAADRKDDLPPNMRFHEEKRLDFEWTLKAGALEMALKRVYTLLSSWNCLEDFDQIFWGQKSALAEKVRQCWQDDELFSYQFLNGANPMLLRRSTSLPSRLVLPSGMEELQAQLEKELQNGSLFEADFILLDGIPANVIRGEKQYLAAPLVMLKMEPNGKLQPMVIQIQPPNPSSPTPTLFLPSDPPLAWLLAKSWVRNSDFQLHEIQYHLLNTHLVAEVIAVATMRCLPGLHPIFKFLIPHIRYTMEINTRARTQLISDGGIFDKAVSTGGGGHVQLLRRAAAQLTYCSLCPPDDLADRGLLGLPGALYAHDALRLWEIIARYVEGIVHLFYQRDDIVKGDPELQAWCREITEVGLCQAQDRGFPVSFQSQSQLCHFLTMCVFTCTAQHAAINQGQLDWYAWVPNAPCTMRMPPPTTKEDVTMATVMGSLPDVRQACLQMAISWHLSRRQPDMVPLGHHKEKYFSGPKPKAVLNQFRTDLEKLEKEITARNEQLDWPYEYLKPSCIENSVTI
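Purified human 12hLO at 150 nM in 25 mM Hepes, 0.01% Triton X-100, pH 7.0, preincubated 15 min at room temperature with compound. Reaction started with 40 uM arachidonic acid, 30 min at room temperature. Hydroperoxide measured by Fe-xylenol orange, 573/405 nm absorbance ratio.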
Sfp PPTase inh: inhibitors of Bacillus subtilis Sfp phosphopantetheinyl transferase; Biochemical Sfp PPTase activity, qHTS; Q9F4F7; Potency, µM, inactives show largest response in the series, negative = inhibition, hits mostly inhibitors; 310,000 tested, 3.5% active;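 note: the enzyme is Sfp with the accession as filed and its product quenches rhodamine fluorescence; 0% = enzyme reaction without inhibitor and -100% = no enzyme wells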
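Fluorescence-quenching assay with 15 nM Sfp, 5 uM rhodamine-CoA and 12.5 uM BHQ-2-labelled ybbR peptide in pH 7.6 Hepes/MgCl2 buffer. Enzyme was pre-incubated with compound for 15 min at room temperature. Rate was taken from the 30-min fluorescence change (525/598 nm).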
JMJD2A Tudor inh: blocks the human JMJD2A Tudor domain; AID 504339; Potency, µM (doses to about 114 µM), for the others: top-dose activity change, negative = inhibition, most hits filed as inhibitors; 390,000 tested, 4.4% active; AlphaScreen JMJD2A-Tudor / H3K4me3 peptide binding; O75164; note: % is set by controls: 0 for no effect and ±100 for the full control effect; nearly all actives have a fitted effect of over 50% in size
BAZ2B block: inhibitors of human BAZ2B bromodomain | Q9UIF8 | AlphaScreen BAZ2B-H3K14Ac peptide displacement | Potency, µM (doses to about 114 µM), without a hit: at the highest dose activity change, negative = inhibition, actives largely listed as inhibitors | 360,000 tested, 4.4% active | AID 504333; note: % is set by controls: 0 for no effect and ±100 for the full control effect; nearly all actives have a fitted effect of over 60% in size
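Complex of BAZ2B and biotin-H3K14Ac (50 nM apiece) forms over 30 min at RT, then faces library compounds up to 110 uM for another 30 min; AlphaScreen beads added, 20 min dark incubation, luminescence read.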
An asterisk follows results filed as active; ? = inconclusive; . = no result shown; [ ] = dose if it differs, or a comment. Calls come from the whole dose curve; as a rule, active = well fitted curve in the direction sought with a large enough effect; inconclusive = small, poorly fitted or top-dose-only effect, or another doubt; inactive = no such curve, though single readings can be large; an effect the other way counts as inactive or inconclusive. Potency is the fitted concentration of half-maximal effect.

SMILES | G9a inh | HP1b binding inh | 12-LOX inh | Sfp PPTase inh | JMJD2A Tudor inh | BAZ2B block
O=C(/C=C/c1cccc(O)c1)c1ccc(F)cc1 | . | . | 45µM* | . | . | .
CC(=O)c1cccc(NC(=O)/C(=C\c2ccco2)NC(=O)c2ccco2)c1 | 11% | 15% | ? | 11% | -8% | -11%
Cc1ccc(/C(O)=C2\C(=O)C(=O)N(Cc3cccnc3)C2c2ccccc2[N+](=O)[O-])cc1 (stereo unspecified) | 56µM* | 3% | -19% | ? | -27% | -22%
O=S(=O)(N/N=C/c1ccc(N2CCOCC2)cc1)c1ccccc1 | 45µM* | 4% | 0% | 15% | -21% | 5%
Cn1c(CO[C@H]2CN(C(=O)C3CCOCC3)C[C@H]2F)nc2ccccc21 | . | . | 15%[176 µM] | . | . | .
CCC(C)NC(=O)C1COC2(CCN(C(=O)CC(C)(C)C)CC2)N1C(=O)c1cccc(C)c1 (stereo unspecified) | . | . | 49% | . | . | .
COc1ccc(NC(=S)NC(NC(=O)c2cccc(C)c2)C(Cl)(Cl)Cl)c([N+](=O)[O-])c1 (stereo unspecified) | ? | -38% | ? | ? | -14%[11.4 µM] | ?
O=[N+]([O-])c1ccc(Sc2cccc[n+]2[O-])c2nonc12 | 0.5µM* | 7.9µM* | -42% | 1.3µM* | 20µM* | 56µM*
CC(C)(C)NC(=O)C(F)(F)C(F)(F)C(=O)NC(C)(C)C | . | . | 49% | . | . | .
COc1ccc(Cl)cc1NC(=O)CNCc1cccs1 | 1% | ? | -31% | -10% | 4.5µM* | 71µM*
COc1ccc(C(=O)Oc2c(OC)cc(C(=S)N3CCOCC3)cc2OC)cc1OC | -9%[0.501 µM] | ? | ? | 40µM* | ? | -12%
CN(c1ccc(O)cc1)c1nc(-c2ccccc2)cs1 | ? | -8% | ? | -11% | -24% | 50µM*
Fc1ccc(-c2nc(-c3ccc(Br)o3)no2)cc1 | . | . | -47% | . | . | .
CCOC(=O)c1c(C)[nH]c(C(=O)CSc2nnc(Nc3ccccc3F)s2)c1C | 18µM* | 18% | -21% | ? | -24% | -37%
Cc1sc(NC(=O)/C=C/c2cccs2)c(C#N)c1C | . | . | 7.9µM* | . | . | .
COc1ccc(C2(CNC(=O)c3ccc(OC)c([N+](=O)[O-])c3)CCOCC2)cc1OC | -7% | 16% | -22% | 25% | -20% | 0%[57.1 µM]
Cn1c(N2CCOCC2)nc(-c2ccccc2)c1-c1ccccc1 | 50µM* | -12% | 2% | 1% | -31% | ?
O=C(NCCCCNC(=O)C1CC1)C1CC1 | . | . | 6% | . | . | .
Cc1ccc(C2(C(=O)NC(C)c3cnc(-c4ccncc4)nc3C)CC2)cc1 (stereo unspecified) | . | . | 20% | . | . | .
O=c1nc(/C=C/c2ccc(O)c(O)c2)oc2ccccc12 | 40µM* | -6% | . | 4% | -29% | ?
C=C(C)CNC(=S)Nc1cccc(N)n1 | 1.3µM* | 9% | ? | -4% | -21% | ?
COc1cc(C(=O)O)nc(OC)n1 | ? | -6% | ? | -27% | 2.8µM* | 71µM*
COC(=O)/C=C/c1cc(O)ccc1O | 2.8µM* | . | -4% | 50µM* | . | .
CCOCCCNC(=O)c1cccc(C#N)c1 | . | . | -8% | . | . | .
COc1ccc(-c2cc3ccc(OC)cc3oc2=O)c(OC)c1 | . | . | -27% | . | . | .
SMILES | G9a inh | HP1b binding inh | 12-LOX inh | Sfp PPTase inh | JMJD2A Tudor inh | BAZ2B block
CCOC(=O)C1=C(CS(=O)(=O)c2cc(Cl)ccc2OC)NC(=O)NC1c1cccc(OC)c1 (stereo unspecified) | . | . | 1% | . | . | .
CC(=O)Nc1sc(N/N=C\c2ccco2)nc1-c1cccs1 | 5.6µM* | 14µM* | ? | 18µM* | ? | ?
Cn1c(SCc2nnc(-c3ccccc3Br)o2)nc2sc3c(c2c1=O)CCC3 | -33% | 18% | -2% | 79µM* | -22% | -13%
COc1ccc(S(=O)(=O)NC2CC2)c2cccnc12 | . | . | 18% | . | . | .
CC(=O)Nc1ccc(OCC(=O)NC2CCN(Cc3ccccc3)CC2)nc1 | . | . | 17% | . | . | .
COc1ccc(-c2nccn3cc(C(=O)NCCc4ccccn4)nc23)cc1 | . | . | 57% | . | . | .
CN(C)CCCN(C(=O)COc1ccccc1)c1nc2cc3c(cc2s1)OCO3 | 50µM* | 9% | 159% | -18% | -15% | -33%
O=C(NCCc1ccccn1)C1CN(S(=O)(=O)c2cccnc2)CC12CCCCC2 (stereo unspecified) | . | . | 40% | . | . | .
Cc1cc(C=C2C(=O)c3ccccc3C2=O)c(C)n1C | 40µM* | -3% | -1% | -6% | -31% | -24%
c1ccc2c(C3=NNC(=NC4CCCCC4)SC3)c[nH]c2c1 | ? | -17% | ? | -10% | ? | ?
COc1ccc(S(=O)(=O)Nc2nc3ccccc3nc2Nc2ccc(C)cc2)cc1 | . | . | 47% | . | . | .
O=C(NC(=S)Nc1ccc(N2CCCCC2)cc1)c1cccs1 | 14µM* | 40µM* | -54% | ? | 35µM* | 14µM*
COc1ccc(-c2cc(C(F)(F)F)n3ncc(C(=O)NCc4ccco4)c3n2)cc1 | 3%[59 µM] | 39% | 0% | 56µM* | -10% | -2%
O=[N+]([O-])c1ccc(N2CCN(C(=S)c3cccc([N+](=O)[O-])c3)CC2)cc1 | 2µM* | 11µM* | 0% | 5.6µM* | ? | 56µM*
COCCNC(=O)C(NC(=O)CC(C)C)C1CCN(C(=O)c2ccccc2C)CC1 (stereo unspecified) | . | . | 26% | . | . | .
Cc1c(Cl)ccc2c1NC(=O)[C@]21N[C@@H](Cc2ccccc2)[C@H]2C(=O)N(c3ccc(F)cc3)C(=O)[C@H]21 | 1.6µM* | 12% | -16% | 13% | -29% | ?
Cc1cccc(-n2cc(-c3ccccc3)c3c(N4CCN(CCO)CC4)ncnc32)c1 | . | . | -21% | . | . | .
O=S(=O)(Nc1nc2ccc(S(=O)(=O)N3CCCC3)cc2s1)c1ccc(F)cc1 | 40µM* | -9% | -22% | -14% | -28% | ?
c1cncc(-c2nccc(NCc3cccs3)n2)c1 | -11%[0.501 µM] | . | 20µM* | -18% | . | .
CC(C)c1nc2ccc(Br)cn2c1NC1CCCC1 | 45µM* | 42% | 1% | 1% | -8% | ?
CNc1sc(C(C)=O)cc1C | . | . | 13µM* | . | . | .
CCOc1ccc(CNCCN2CCCC2)cc1 | 2.8µM* | ? | ? | -28% | 13µM* | 56µM*
Cc1cc(-c2n[nH]c(=S)n2/N=C/c2cc([N+](=O)[O-])ccc2Cl)n[nH]1 | 1.8µM* | ? | ? | -26% | 7.9µM* | ?
COc1ccccc1NS(=O)(=O)c1cc(C(=O)NCc2ccco2)ccc1C | -42%[59 µM] | 7% | -27% | 9% | 50µM* | -31%
